Laboratory results as given in publication PMC5515408, “Sequence-specific DNA binding by MYC/MAX to low-affinity non-E-box motifs”.
Over roughly 5,000 sequences, “log2 normalized fluorescence” has its median near 0.089; the highest 2% begin near 0.81. What follows is part of a selection rich in the highest values, with near analogues and random picks from the rest.

These sequences were tested against MYC (p64);MAX (p21), in MYC:MAX (human;human, UniProt P01106-1;P61244-2 1-439;1-151, |) (assay: protein-binding microarray (anti-MAX antibody); PBM: 15 mM Tris-HCl pH 7.5, 100 mM KCl, 0.075% NP40, 7.5 mM beta-mercaptoethanol, 375 ng/ul BSA, 8 ng/ul poly(dA-dT):(dA-dT), 550 ng complex, 60 min, room tempe; high values mean tight binding). Conditions: protein: recombinant;recombinant; tags: 6xHis;6xHis; copies: 1;1; label: 3' end of printed strand (linker) attached to glass slide; dsDNA, one strand shown.
In short: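 For each of ~5000 unique double-stranded 12-nt sequences, spotted in triplicate on a custom Agilent glass array, binding of His-tagged human MYC:MAX or MAX:MAX dimers is reported as log2 normalized fluorescence. The dimers (550 ng, E. coli-expressed) were incubated for 60 min at room temperature in Tris-KCl buffer, pH 7.5, with NP40, BSA and poly(dA-dT) competitor. Detection used anti-MAX and secondary antibodies with a 543 nm scan.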

Sequence of MYC (p64);MAX (p21), in MYC:MAX (P01106 16-454, chain 1 of 2): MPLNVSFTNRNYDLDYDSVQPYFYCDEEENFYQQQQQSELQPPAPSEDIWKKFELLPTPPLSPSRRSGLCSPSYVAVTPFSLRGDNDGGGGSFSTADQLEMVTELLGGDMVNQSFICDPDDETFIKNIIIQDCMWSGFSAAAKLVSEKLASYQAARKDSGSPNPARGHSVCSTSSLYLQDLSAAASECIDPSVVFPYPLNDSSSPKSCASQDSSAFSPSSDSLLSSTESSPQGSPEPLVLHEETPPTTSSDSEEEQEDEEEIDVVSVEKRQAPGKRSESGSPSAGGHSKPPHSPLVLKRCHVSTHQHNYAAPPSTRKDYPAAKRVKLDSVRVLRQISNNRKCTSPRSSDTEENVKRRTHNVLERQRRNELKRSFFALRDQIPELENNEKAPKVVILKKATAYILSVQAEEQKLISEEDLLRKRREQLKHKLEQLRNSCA
Sequence of MYC (p64);MAX (p21), in MYC:MAX (P61244 other isoform, or with tags, fused parts or gaps |, chain 2 of 2): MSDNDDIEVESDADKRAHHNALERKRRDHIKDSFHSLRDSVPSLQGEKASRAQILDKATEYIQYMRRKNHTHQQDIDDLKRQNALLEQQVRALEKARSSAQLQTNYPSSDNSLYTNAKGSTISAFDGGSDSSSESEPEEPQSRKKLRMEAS

Sequence | binding signal
CCGGCAGAAACGCGGTATTAATAGCTAAGATTACTATATCGACG | 0.575 log2 normalized fluorescence
CCGGCTTACACGTGCTATTAATAGCTAAGATTACTATATCGACG | 1.02 log2 normalized fluorescence
CCGGCTGACACGTCATGTTAATAGCTAAGATTACTATATCGACG | 0.5 log2 normalized fluorescence
CCGGCGACCACGTGGTATTAATAGCTAAGATTACTATATCGACG | 0.741 log2 normalized fluorescence
CCGGCCTTCACGTGGTATTAATAGCTAAGATTACTATATCGACG | 0.765 log2 normalized fluorescence
CCGGCCGACACGTGGAATTAATAGCTAAGATTACTATATCGACG | 0.832 log2 normalized fluorescence
CCGGCTATAACGTGGTATTAATAGCTAAGATTACTATATCGACG | 0.627 log2 normalized fluorescence
CCGGCTGAGTAGTGGTATTAATAGCTAAGATTACTATATCGACG | 0.0775 log2 normalized fluorescence
CCGGCTGAAGTTGTGTATTAATAGCTAAGATTACTATATCGACG | 0.0113 log2 normalized fluorescence
CCGGCTGAAGGGTGGTATTAATAGCTAAGATTACTATATCGACG | 0.18 log2 normalized fluorescence
CCGGCTGCCACGACGTATTAATAGCTAAGATTACTATATCGACG | 0.371 log2 normalized fluorescence
CCGGCTGAGTGAGGGTATTAATAGCTAAGATTACTATATCGACG | 0.097 log2 normalized fluorescence
CCGGCAGACACGTGGTGTTAATAGCTAAGATTACTATATCGACG | 0.826 log2 normalized fluorescence
CCGGCTGACACGTGGAATTAATAGCTAAGATTACTATATCGACG | 0.698 log2 normalized fluorescence
CCGGCTGACACGGCGTATTAATAGCTAAGATTACTATATCGACG | 0.188 log2 normalized fluorescence
CCGGCTGATAACAGGTATTAATAGCTAAGATTACTATATCGACG | -0.0157 log2 normalized fluorescence
CCGGCTGAAAAGGGGTATTAATAGCTAAGATTACTATATCGACG | 0.161 log2 normalized fluorescence
CCGGCTGATATAATGTATTAATAGCTAAGATTACTATATCGACG | 0.0653 log2 normalized fluorescence
CCGGCAGAAACGTGTTATTAATAGCTAAGATTACTATATCGACG | 0.573 log2 normalized fluorescence
CCGGCTGAGCCAATGTATTAATAGCTAAGATTACTATATCGACG | 0.00395 log2 normalized fluorescence
CCGGCGGACACGTGGAGTTAATAGCTAAGATTACTATATCGACG | 0.745 log2 normalized fluorescence
CCGGCTGATTACGAGTATTAATAGCTAAGATTACTATATCGACG | 0.0125 log2 normalized fluorescence
CCGGCTGAAGGCGTGTATTAATAGCTAAGATTACTATATCGACG | 0.409 log2 normalized fluorescence
CCGGCTGAATCAATGTATTAATAGCTAAGATTACTATATCGACG | 0.252 log2 normalized fluorescence
CCGGCTGACACGTGGTCTTAATAGCTAAGATTACTATATCGACG | 1.02 log2 normalized fluorescence
CCGGCTGAGAGTACGTATTAATAGCTAAGATTACTATATCGACG | 0.142 log2 normalized fluorescence
CCGGCAGACAAGTGCTATTAATAGCTAAGATTACTATATCGACG | 0.353 log2 normalized fluorescence

Sequence | binding signal
CCGGCTGACCCGTGGTCTTAATAGCTAAGATTACTATATCGACG | 0.399 log2 normalized fluorescence
CCGGCTTGCACGTGGTATTAATAGCTAAGATTACTATATCGACG | 1.01 log2 normalized fluorescence
CCGGCCGACACGTGTTATTAATAGCTAAGATTACTATATCGACG | 0.999 log2 normalized fluorescence
CCGGCTGACACGTGTCGTTAATAGCTAAGATTACTATATCGACG | 0.947 log2 normalized fluorescence
CCGGCTGAAGGACTGTATTAATAGCTAAGATTACTATATCGACG | 0.0114 log2 normalized fluorescence
CCGGCTGCCACGTGGAATTAATAGCTAAGATTACTATATCGACG | 0.873 log2 normalized fluorescence
CCGGCTGACACGTGTCCTTAATAGCTAAGATTACTATATCGACG | 0.926 log2 normalized fluorescence
CCGGCTGATGAGACGTATTAATAGCTAAGATTACTATATCGACG | -0.0198 log2 normalized fluorescence
CCGGCTAACACGCGGTATTAATAGCTAAGATTACTATATCGACG | 0.819 log2 normalized fluorescence
CCGGCTTGCACTTGGTATTAATAGCTAAGATTACTATATCGACG | 0.318 log2 normalized fluorescence
CCGGCGGACGCGTGGTATTAATAGCTAAGATTACTATATCGACG | 0.64 log2 normalized fluorescence
CCGGCTCACACGTGGTTTTAATAGCTAAGATTACTATATCGACG | 0.78 log2 normalized fluorescence
CCGGCTGAAATGCCGTATTAATAGCTAAGATTACTATATCGACG | 0.0989 log2 normalized fluorescence
CCGGCTGACATGTGGTTTTAATAGCTAAGATTACTATATCGACG | 0.359 log2 normalized fluorescence
CCGGCAAACACGTGGTATTAATAGCTAAGATTACTATATCGACG | 1.02 log2 normalized fluorescence
CCGGCTGATCATTTGTATTAATAGCTAAGATTACTATATCGACG | 0.247 log2 normalized fluorescence
CCGGCTGACTGGTCGTATTAATAGCTAAGATTACTATATCGACG | 0.229 log2 normalized fluorescence
CCGGCTGACCTCTGGTATTAATAGCTAAGATTACTATATCGACG | -0.0273 log2 normalized fluorescence
CCGGCGCCCACGTGGTATTAATAGCTAAGATTACTATATCGACG | 0.862 log2 normalized fluorescence
CCGGCTGATGGGCAGTATTAATAGCTAAGATTACTATATCGACG | 0.0215 log2 normalized fluorescence
CCGGCTGAGCCGCTGTATTAATAGCTAAGATTACTATATCGACG | 0.0565 log2 normalized fluorescence
CCGGCGTACACGTGGTATTAATAGCTAAGATTACTATATCGACG | 0.671 log2 normalized fluorescence
CCGGCTGAGCTCCCGTATTAATAGCTAAGATTACTATATCGACG | 0.0359 log2 normalized fluorescence
CCGGCTGACACGTGCATTTAATAGCTAAGATTACTATATCGACG | 0.894 log2 normalized fluorescence
CCGGCTGACACGTGCGCTTAATAGCTAAGATTACTATATCGACG | 0.633 log2 normalized fluorescence
CCGGCTATCACGTGGGATTAATAGCTAAGATTACTATATCGACG | 0.804 log2 normalized fluorescence
CCGGCTGAATGTTGGTATTAATAGCTAAGATTACTATATCGACG | 0.176 log2 normalized fluorescence
